# In PubChem BioAssay AID454 (Sanford-Burnham Center for Chemical Genomics, 2006):
# Among all 10,000 compounds or so, about 25 (0.2%) were called active. The sample holds actives, similar compounds and a random draw of the others, so the mix is not that of the screen.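 Rule for the calls: active = compound among top-ranked inhibitors of TNF-induced VCAM-1 adhesion protein staining, with the hit upheld by image or statistical review; inactive = the rest, including hits rejected on review.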
# Test: suppression of endothelial VCAM-1 upregulation – cell-based, plate reader, pooled HUVEC, TNFa stimulus (AID 454)
# Conditions: HUVEC TNFa-induced VCAM-1 surface immunofluorescence; stronger effect = higher value,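 compound tested at 5 µM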
row,Compound,inhibition
1,O=C(Cn1cc(C(=O)c2ccccc2)c2ccccc21)NCc1ccco1,inactive
2,Cc1cccc(C2=NCC(=O)N(CC(=O)NCc3ccco3)c3sc4c(c32)CCCC4)c1,78.7% (active)
3,CCOc1ccc(C2SCC(=O)Nc3c2c(=O)[nH]n3C2CCCCCC2)cc1 (stereo not given),inactive
4,COc1ccc(CCn2c(O)c(C=NCc3cccnc3)c(=O)[nH]c2=O)cc1OC,inactive
5,O=C(CN1C(=O)CN=C(c2ccccc2)c2ccccc21)NCc1ccco1,inactive
